This note sets out measurements from PubChem BioAssay AID485341 (National Center for Advancing Translational Sciences (NCATS), 2010).

Each structure is given as a SMILES string. In all, about 330,000 compounds went through this assay and about 1,700 (0.52%) were called active. The entries come from a sample that favours actives as a whole. A number with no mark means an inactive call. The call rests on the fitted dose curve; in most records, active means well fitted inhibition curve with a large enough effect; inconclusive means small, poorly fitted or top-dose-only effect; inactive means no such curve, though single readings can be large or run the other way.
Potency means the concentration at half of the fitted maximal effect.

Chain of Beta-lactamase (Escherichia coli (strain K12)) (P00811 whole entry, looked up): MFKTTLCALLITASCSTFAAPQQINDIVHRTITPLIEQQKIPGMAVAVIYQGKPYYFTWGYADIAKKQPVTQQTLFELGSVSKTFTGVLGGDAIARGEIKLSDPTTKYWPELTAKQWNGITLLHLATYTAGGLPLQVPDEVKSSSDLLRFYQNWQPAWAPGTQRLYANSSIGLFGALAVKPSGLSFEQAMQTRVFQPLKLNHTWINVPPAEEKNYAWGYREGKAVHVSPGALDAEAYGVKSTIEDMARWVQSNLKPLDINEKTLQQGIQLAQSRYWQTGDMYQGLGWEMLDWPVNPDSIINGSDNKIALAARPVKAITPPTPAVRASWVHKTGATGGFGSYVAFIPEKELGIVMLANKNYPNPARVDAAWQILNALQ

This assay deals with Beta-lactamase (Escherichia coli (strain K12)) (UniProt P00811). Put plainly: qHTS Inhibitors of AmpC Beta-Lactamase (assay without detergent). Further: nearly all actives have a fitted effect of over 20% in size.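 On activity change, negative = inhibition: plate controls were no compound for no effect and no enzyme for full effect.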 To be noted: AmpC nitrocefin hydrolysis, absorbance 480 nm, 0.0001% Triton; series mostly up to 57.1 µM; activity change, negative = inhibition: at the top concentration. The essentials:
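20 mM phosphate pH 7.0 + 0.01% (detergent screen) or 0.0001% Triton X-100; 5.3 nM AmpC reagent; cpd preinc 15 min RT; nitrocefin (800 uM stock) to start; A480 q20 s × 4 min; Activity was normalised to no-enzyme and no-compound control wells.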
On to `O=C(CSc1nnc(-c2ccncc2)n1C1CCCCC1)Nc1ccccc1`, for which the “activity change, negative = inhibition” value is 29.1%.

On to `Cc1ccc(-n2c(C)cc(/C=C(\C#N)C(=O)NCC3CCCO3)c2C)cc1` (stereo not given), for which the “activity change, negative = inhibition” value is 116%.

For the compound `COc1ccc(COC(=O)c2n[nH]c3ccccc23)cc1F`, the “activity change, negative = inhibition” value was -30.2%.

`CCN=C1SC(CC(=O)Nc2ccc(C)cc2)C(=O)N1CC` (stereo not given): the “activity change, negative = inhibition” value was 2.59%.

For the compound `Cn1c(-c2ccc(F)cc2)cnc1SCC(=O)NCc1ccco1`, the “activity change, negative = inhibition” value was 3.42%.

As to `Cc1ccc2c(c1)c1ncnc(N3CCc4ccccc4C3)c1n2C`, the “activity change, negative = inhibition” value is 1.78%.

As to `COc1cccc(CNC(=O)CN(C)S(=O)(=O)c2ccc3c(c2)c(=O)n(C)c(=O)n3C)c1`, the “activity change, negative = inhibition” value is 19.8%.

For `Nn1c(SCC(=O)NC(=O)NC2CCCC2)nnc1-c1ccccc1F`, the “activity change, negative = inhibition” value is -17.2%.

For the compound `Oc1c(CN2CCCC2)cc(COCc2ccccc2)c2cccnc12`, the Potency entry is “inactive”.

As for `Cc1ccc(CCC(=O)Nc2ncc(Cc3cc(Cl)ccc3Cl)s2)o1`, the Potency was 20 µM (active).

In the case of `CNC[C@H]1Oc2c(NC(=O)C3CCCCC3)cccc2C(=O)N([C@H](C)CO)C[C@@H]1C`, the “activity change, negative = inhibition” value is -6.12%.

For `COC(=O)C(C)NC(=O)COc1ccc2ccccc2c1` (stereo not given), the “activity change, negative = inhibition” value was -18.4%.

In the case of `Cc1cc(=O)[nH]c(SCc2cccc(F)c2)n1`, the “activity change, negative = inhibition” value was -5.38%.

In the case of `CC1=C[C@H]2Cc3cc(C)cc(C)c3S(=O)(=O)[C@@H]2C=C1`, the “activity change, negative = inhibition” value was -29.6%.

Regarding `CCN1CCN(Cc2nc3c(c(=O)n(C)c(=O)n3C)n2CC(=O)c2ccccc2)CC1`, the Potency was 1.58 µM (active).

On to `Cc1ccc(N2C(=O)C3N=NN(CC(=O)N4N=C(c5cccc6ccccc56)CC4c4ccccc4)C3C2=O)cc1` (stereo not given), for which the “activity change, negative = inhibition” value was -30.7%.

Regarding `COc1cc(OC)cc(C(=O)NNC(=O)CNC(=O)c2ccc(Br)o2)c1`, the “activity change, negative = inhibition” value is -17.5%.

For `Cc1ccc(S(=O)(=O)N(CC(=O)NCc2ccco2)c2ccccc2C)cc1`, the “activity change, negative = inhibition” value is -17%.

Turning to `COc1cccc(OC)c1C(=O)Nc1c(C(=O)N2CCN(c3ccccn3)CC2)oc2ccccc12`, the “activity change, negative = inhibition” value was 100%.

Turning to `CCC(CC)C(=O)N1CC(=O)Nc2ccc(Br)cc2C1c1ccccc1` (stereo not given), the Potency is 0.891 µM (active).

For the compound `Cc1c(C(=O)N(C)CCc2cnn(C)c2)oc2c(F)cccc12`, the “activity change, negative = inhibition” value was 17.1%.

For `COc1ccc(CSc2nnnn2-c2ccc(C(=O)O)cc2)cc1`, the “activity change, negative = inhibition” value was -18.9%.

For the compound `O=C(CCCn1c(=O)oc2ccccc21)Nc1cccnc1`, the “activity change, negative = inhibition” value was -14.5%.

Regarding `Cc1nn(Cc2ccc(F)cc2)c(C)c1NC(=O)c1cccnc1Cl`, the “activity change, negative = inhibition” value was -7.61%.

For the compound `COc1ccccc1C(=O)Nc1ccc(C)c(S(=O)(=O)N2CCCCC2)c1`, the “activity change, negative = inhibition” value was -3.57%.

As to `COc1ccc(-n2nnnc2SCC(=O)c2ccc(OC)c(OC)c2)cc1`, the “activity change, negative = inhibition” value is 97.5%.

On to `CCCn1nc2cc(C(=O)NCc3ccccc3)ccc2c1OCC`, for which the “activity change, negative = inhibition” value is 21.7%.

For the compound `C[C@H](NC(=O)c1ccccc1)C(=O)OCC(=O)c1c[nH]c2ccccc12`, the “activity change, negative = inhibition” value was -13.4%.

Consider `CC(=O)Nc1ccc(S(=O)(=O)Nc2nc(-c3ccc(C(C)(C)C)cc3)cs2)cc1`, for which the Potency is 35.5 µM (active).

Consider `COCCN(CCOC)S(=O)(=O)c1ccc(/C(O)=C(\C#N)c2nc3ccccc3[nH]2)cc1`, for which the “activity change, negative = inhibition” value was -29.2%.

With `Cc1cc2ccccc2n1CCC(=O)O`, the “activity change, negative = inhibition” value is 4.27%.

In the case of `Cc1ccccc1C(=O)OC1OC(=O)C(Cl)=C1Nc1ccccc1` (stereo not given), the Potency is 6.31 µM (active).

As for `CCOc1ccc(N2C(=O)CN(c3cccc4ccccc34)C2=S)cc1`, the Potency was 10 µM (active).

`O=C1CSC(=S)N1/N=C/c1ccc(O)c([N+](=O)[O-])c1`: the “activity change, negative = inhibition” value was -44.4%.

In the case of `Cc1c(Cl)cccc1NC(=O)CC1SC(=NCC2CCCO2)NC1=O` (stereo not given), the “activity change, negative = inhibition” value is -26.1%.

Take `O=C(NC1CCN(C(=S)NCc2ccco2)CC1)c1ccc(F)cc1`: the “activity change, negative = inhibition” value is -3.96%.

On to `COCCn1c(CN(Cc2ccccc2)Cc2ccccc2)nc2c1c(=O)n(C)c(=O)n2C`, for which the “activity change, negative = inhibition” value is 176%.

In the case of `CCOC(=O)c1sc(NC(=O)CSc2nc(O)c(Cc3ccccc3)c(=O)[nH]2)nc1C`, the Potency was 15.8 µM (active).

`O=C(CSc1nnc(-c2cccs2)n1Cc1ccccc1)N1CCc2ccccc2C1`: the “activity change, negative = inhibition” value was -10.2%.

Consider `Nc1nc2n(n1)C(c1ccco1)CC(c1ccc(Cl)c(Cl)c1)N2` (stereo not given), for which the “activity change, negative = inhibition” value was 82.4%.

Regarding `COC(=O)c1ccc(COc2ccc(C#N)cc2)o1`, the “activity change, negative = inhibition” value is -7.25%.

For the compound `COc1ccc(-n2c(SCC(=O)NCc3ccco3)nnc2-c2c[nH]c3ccccc23)cc1`, the Potency was 3.55 µM (active).

Take `CS(=O)(=O)N1CCN(C(=O)CSc2ccccc2)CC1`: the “activity change, negative = inhibition” value was -3.69%.

In the case of `O=C(CSc1nnc2ccccn12)c1ccccc1`, the Potency is 44.7 µM (active).

`COC(=O)c1ccc(/C=N/N2C(C)CCCC2C)cc1` (stereo not given): the “activity change, negative = inhibition” value is -6.66%.

With `CCC1Oc2ccccc2N(CC(=O)NCCCN2CCN(CC)CC2)C1=O` (stereo not given), the “activity change, negative = inhibition” value is 1.42%.

As for `CC(C)CN(C(=O)COC(=O)c1ccc2ccccc2c1)c1c(N)n(Cc2ccccc2)c(=O)[nH]c1=O`, the “activity change, negative = inhibition” value is -12.6%.

Take `CCc1ccc(CN(C)C(C)C(=O)Nc2ccc(S(=O)(=O)N3CCCC3)cc2)cc1` (stereo not given): the “activity change, negative = inhibition” value is 3.82%.

With `Cc1ccc(CNC(=O)CC(NC(=O)c2ccccc2)c2ccccc2)cc1` (stereo not given), the “activity change, negative = inhibition” value is -52.7%.

Turning to `O=C(CSC(=S)N1CCOCC1)c1cc(Br)cc(Br)c1O`, the Potency is 20 µM (active).
